Data from the supplement of paper PMC6763611.

The compounds below were run on Plasmodium falciparum NF54 (assay: growth inhibition relative to untreated control; higher = more inhibition). Conditions: 5 µM; minimal medium (MM); 72 h.
Method in brief: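 Two media were used: minimal RPMI, and minimal RPMI carrying the chorismate end-products folate, pABA, pHBA, tyrosine, phenylalanine and tryptophan at 2.2 μM, 7.3 μM, 7.3 μM, 111 μM and 90 μM for the first five. In these media, P. falciparum NF54 ring stages (1% hematocrit, 1% parasitemia, 100 μL/well) were exposed in dark 96-well half-area plates to a single 5 μM or 1 μM test-compound dose for 72 h at 37 °C. Growth inhibition was then assessed with SYBR Green against untreated wells, subtracting background from uninfected erythrocytes.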
`Cc1cc2nc(NC(=O)C(C)(C)C)nc(Cl)c2n1Cc1ccc(Cl)cc1` was tested, and the growth inhibition was < 0%.
With `CCc1cc(=O)n(C)c(SC(C)C(=O)Nc2ccc(F)cc2)n1` (stereo not drawn) the growth inhibition was 94.5%.
In the case of `COc1cccc(-c2cc3c(Nc4cccnc4)nccc3[nH]2)c1`, the growth inhibition is reported as 94.8%.
Work on `CO[C@H]1/C=C\O[C@@]2(C)Oc3c(C)c(O)c4c(O)c(/c(=C/NN5CCN(C)CC5)c(O)c4c3C2=O)=N\C(=O)/C(C)=C\C=C/[C@H](C)[C@H](O)[C@@H](C)[C@@H](O)[C@@H](C)[C@H](OC(C)=O)[C@@H]1C` yielded a growth inhibition of 97.2%.
`CN1CCCN(C(c2ccccc2)c2ccc(Cl)cc2)CC1` (stereo not drawn) showed a growth inhibition of 17.6%.
`CNCCC(Oc1ccc(C(F)(F)F)cc1)c1ccccc1` (stereo not drawn) gave a growth inhibition of 2.19%.
`O=C(C1CCCCC1)N1CC(=O)N2CCc3ccccc3C2C1` (stereo not drawn) was tested, and the growth inhibition was < 0%.
Compound `C[C@H](C(N)=O)N1CCCC[C@@H]1c1ccc(OCc2cccc(F)c2)cc1` has a growth inhibition of 15.9%.
For `NCC(c1cccs1)S(=O)(=O)c1ccccc1` (stereo not drawn), the growth inhibition was 4.01%.
With `Cc1nn(C(=O)Nc2cccc(C(F)(F)F)c2)c(C)c1Sc1ncccn1` the growth inhibition was 39.2%.
`Cc1ccccc1C(=O)N1N=C(Nc2ccccc2)SC1(C)C` gave a growth inhibition of 5.01%.
In the case of `Cc1cc(NC(=O)c2ccc(Oc3ccc(Cl)cc3O)o2)no1`, the growth inhibition is reported as 34.9%.
In the case of `c1ccc2c(c1)CN(CC1CC1)CC1(CCN(Cc3c[nH]c4cnccc34)CC1)O2`, the growth inhibition is reported as 87.4%.
In the case of `O=C(Nc1nnc(-c2ccc(Cl)s2)o1)c1ccc(Cl)s1`, the growth inhibition is reported as < 0%.
Compound `COc1ccc(Cn2cnc3c(-c4ccco4)nc(Cl)nc32)cc1` has a growth inhibition of 23.6%.
`CCOC(=O)c1c(NC(=O)c2c(F)c(F)c(F)c(F)c2F)sc(C(N)=O)c1C` was tested, and the growth inhibition was 13.1%.
For `Oc1c(I)cc(I)c2cccnc12`, the growth inhibition was < 0%.
Work on `CN1CCC(c2cc(-c3ccncc3)c(-c3ccc(F)cc3)[nH]2)CC1` yielded a growth inhibition of 92.2%.
In the case of `N=C(N)Nc1ccc(-c2ccc(-c3ccc(N=C(N)N)c(Cl)c3)o2)cc1Cl`, the growth inhibition is reported as 88.2%.
For `Cc1cc(NCCc2ccccc2)nc(NC(=N)Nc2ccc(Cl)cc2)n1`, the growth inhibition was 93.7%.
`O=C(Nc1cnc2ccccc2c1)c1cccc(-n2cnnn2)c1` was tested, and the growth inhibition was 87.1%.
With `CC(C)NCC(=O)Nc1cccc(C(=O)Nc2cccc(C(F)(F)F)c2)c1` the growth inhibition was 97.4%.
Compound `Cc1ccc(S(=O)(=O)N2CCN(C(=O)c3cc(-c4ccccc4)n[nH]3)CC2)cc1` has a growth inhibition of 88.6%.
`COc1cccn2c(C(=O)N3CCCCC3)c(C(F)(F)F)nc12` was tested, and the growth inhibition was < 0%.
For `CC(C)(C)n1nc(Cc2ccc(F)c(Cl)c2)c2c(N)ncnc21`, the growth inhibition was 1.6%.
With `Nc1ncnc2c1ncn2C[C@@H](O)[C@@H](O)C(=O)O` the growth inhibition was < 0%.
Work on `Cc1nnc(NC(=O)c2cn(-c3ccccc3)nc2-c2ccccc2C)o1` yielded a growth inhibition of 83.6%.
With `Cc1cc(C)n2nc(C(=O)Nc3cc(C(F)(F)F)ccc3N3CCOCC3)nc2n1` the growth inhibition was 68.5%.
With `Cc1cc(C)cc(COc2ccc3c(C)c(CCC(=O)O)c(=O)oc3c2C)c1` the growth inhibition was < 0%.
With `O=C(Nc1nc(-c2ccccn2)cs1)c1cncn1-c1ccccc1` the growth inhibition was < 0%.
`O=C(Nc1ccc(N2CCNCC2)nc1)c1oc(-c2ccccc2)nc1C(F)(F)F` was tested, and the growth inhibition was 89.9%.
`O=C(NCCc1c[nH]c2ccccc12)c1cc2ccccc2oc1=O` was tested, and the growth inhibition was < 0%.
For `COc1ccccc1CNC(=O)c1cc(C2CC2)nc2c1cnn2C(C)C`, the growth inhibition was 91.4%.
With `Cc1ccc(NC(=O)c2cc(S(=O)(=O)NC(C)(C)C)ccc2C)nc1` the growth inhibition was 94.5%.
Work on `CCCc1ccc(S(=O)(=O)Nc2ccc(CN3CCN(CC4CC4)CC3)cc2)cc1` yielded a growth inhibition of 86.7%.
With `NC(=O)c1cc(-c2ccsc2)ccc1OCCOc1ccccc1` the growth inhibition was < 0%.
For `COc1ccc(OC)c(NCc2ccc3nc(N)nc(N)c3c2Cl)c1`, the growth inhibition was 94.2%.
`FC(F)(F)c1cccc(-c2nc3c(NCc4ccncc4)nccc3[nH]2)c1` was tested, and the growth inhibition was 96%.
